Screening data: PubChem, National Center for Advancing Translational Sciences (NCATS)
KinaseGlo FLuc = Counterscreen for Luciferase (Kinase-Glo TM) Inhibition | 200,000 compounds, 0.28% hits | Potency, µM (highest dose often 38.3 µM), inactives show top-dose activity change, negative = inhibition, actives largely listed as inhibitors | Kinase-Glo luciferase, ATP luminescence, 8 min; active = well fitted inhibition curve with a large enough effect; inconclusive = small, poorly fitted or top-dose-only effect; note: potency is the fitted concentration of half-maximal effect; nearly all actives have a fitted effect of over 60% in size
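Substrate mix (final 50 mM imidazole pH 7.2, 50 mM KCl, 7 mM MgCl2, 10 uM ATP, 0.01% Tween 20, 0.05% BSA) plus pin-tool compound, then Kinase-Glo detection mix; 8 min ambient, luminescence read.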
HPGD block = qHTS Assay for Inhibitors of HPGD (15-Hydroxyprostaglandin Dehydrogenase). 15-hydroxyprostaglandin dehydrogenase [NAD(+)] (Homo sapiens), P15428. purified HPGD, NADH fluorescence kinetic, PGE2 substrate. Potency, µM, without a hit: at the top dose activity change, negative = inhibition, actives largely listed as inhibitors. 150,000 compounds, 4.3% hits; note: potency is the fitted concentration of half-maximal effect
Target sequence (P15428 whole entry, looked up): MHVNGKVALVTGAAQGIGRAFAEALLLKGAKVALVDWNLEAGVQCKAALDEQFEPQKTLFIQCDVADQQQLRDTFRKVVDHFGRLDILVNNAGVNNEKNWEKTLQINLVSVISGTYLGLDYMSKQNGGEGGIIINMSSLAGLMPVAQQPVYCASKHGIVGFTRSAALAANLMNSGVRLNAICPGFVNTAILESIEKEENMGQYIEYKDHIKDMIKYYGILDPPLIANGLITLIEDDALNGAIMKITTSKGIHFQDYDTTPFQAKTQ
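20 nM HPGD preincubated 15 min at room temperature with compound in 50 mM Tris-HCl pH 8, 0.01% Tween 20. Started with 1 mM NAD+ and 30 uM prostaglandin E2; NADH fluorescence (360/450 nm) read 5 times over 30-s intervals, last minus first.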
ALDH1A1 block = qHTS Assay for Inhibitors of Aldehyde Dehydrogenase 1 (ALDH1A1); Aldehyde dehydrogenase 1A1 (Homo sapiens), P00352; Purified ALDH1A1, NADH fluorescence, propionaldehyde substrate; Potency, µM (series often up to 75.3 µM), for the others: at the top dose activity, negative = inhibition, usual class: inhibitors; 220,000 compounds, 7.3% hits; AID 1030, 2008;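 note: potency is the fitted concentration of half-maximal effect; plate controls were no enzyme wells and a reference inhibitor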
Target sequence (P00352 whole entry, looked up): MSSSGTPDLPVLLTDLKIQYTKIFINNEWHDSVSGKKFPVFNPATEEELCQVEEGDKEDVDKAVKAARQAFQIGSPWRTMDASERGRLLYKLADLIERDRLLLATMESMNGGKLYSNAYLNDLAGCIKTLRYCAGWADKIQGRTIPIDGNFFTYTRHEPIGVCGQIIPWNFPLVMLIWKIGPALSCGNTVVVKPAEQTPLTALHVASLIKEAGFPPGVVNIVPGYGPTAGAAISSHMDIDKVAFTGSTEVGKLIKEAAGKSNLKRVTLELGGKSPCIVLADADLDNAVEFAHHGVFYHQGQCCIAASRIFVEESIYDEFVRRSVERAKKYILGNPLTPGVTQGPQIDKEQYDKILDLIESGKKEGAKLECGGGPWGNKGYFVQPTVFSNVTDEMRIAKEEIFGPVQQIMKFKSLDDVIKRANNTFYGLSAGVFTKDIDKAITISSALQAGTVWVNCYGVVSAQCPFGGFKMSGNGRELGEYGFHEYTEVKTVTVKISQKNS
Lamin A splicing = qHTS Assay for Modulators of Lamin A Splicing. Potency, µM (titrated, usually from 46.1 µM), for inactives: at the top dose ratio change, negative = inhibition, most hits filed as inhibitors. AID 1487, 2009. HeLa LMNA splicing GFP/RFP minigene ratio, 48 h. 200,000 compounds, 0.01% hits; active = well fitted inhibition curve with a large enough effect in the signal ratio, with a control signal flat, not every such curve was filed as active; inconclusive = small, poorly fitted or top-dose-only effect, or effect the other way, or a change in a side signal; the % refers to the signal ratio; note: potency is the fitted concentration of half-maximal effect
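Read-out is the ratio of GFP to DsRed2 object intensity, acquired by 488 nm laser-scanning cytometry on HeLa lamin A-EGFP minigene reporter cells. Compound incubation 48 hrs at 37 °C in Opti-MEM with 2% FBS; DMSO 0.5% final.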
PNC inhibitor = High Content Assay for Compounds that inhibit the Assembly of the Perinucleolar Compartment; activity change (PNC), negative = inhibition, % at 10 µM; 140,000 compounds, 3.1% hits; PC3M PTB-GFP, PNC prevalence imaging, 16 h; hits give low values;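 active = readout at or below -70, meaning at least 70% loss of cells showing the perinucleolar compartment, a nuclear body marking cancer cells; inconclusive = readout between -30 and a set limit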;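 note: plate controls were DMSO wells for no effect and camptothecin positive control wells for full effect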
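PC3M cells stably expressing PTB-GFP, 750–1000 cells/well, treated 16 h at 37 °C with compound (23 nl of library stock), in duplicate. After paraformaldehyde fixation and Hoechst stain, imaged at 20x; PNC prevalence scored by image analysis.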
* = called active by the depositor; ? = inconclusive; . = no result shown; ! = not active in a repeat; [ ] = another dose, or the depositor's remark. Hits are enriched below; roughly 10% of the tested compounds scored in any of these assays. Unless noted, calls come from the whole dose curve; as a rule, active = well fitted inhibition curve with a large enough effect (not every such curve was filed as active); inconclusive = small, poorly fitted or top-dose-only effect, or another doubt; inactive = no such curve, though single readings can be large or run the other way. Unless noted, % is set by controls: 0 for no effect and ±100 for the full control effect.

SMILES	KinaseGlo FLuc	HPGD block	ALDH1A1 block	Lamin A splicing	PNC inhibitor
O=C1CC(N2CCN(c3nc4ccccc4s3)CC2)C(=O)N1c1cccc(F)c1 (centres undefined)	-4.0%	-22.8%	?	-7.0%	?
CCc1ccc(NC(=O)CCn2cnc3ccccc3c2=O)cc1	.	.	.	2.3%[46 µM]	.
Cc1ccc(-n2c3nc(=O)[nH]c(=O)c-3cc3cc([N+](=O)[O-])ccc32)cc1C	2.6%	31.6µM*	3.2%	?	-15.9
Cc1ccc(NC(=O)CN2C(=O)S/C(=C/c3ccc(-c4cc(C(=O)O)ccc4C)o3)C2=O)cc1C	3.1%	31.6µM*	?	-2.2%	7.8
CC(C)(C)OC(=O)N1CCC(c2c(C(=O)NC3CCCCC3)cnn2-c2cccc(F)c2)CC1	.	.	.	-0.1%[46 µM]	.
CCCC(=O)NC1=C(C#N)C2(CCCC2)Cc2ccccc21	0.3%	-11.2%	-5.2%	14.5%	?
Fc1ccccc1CSc1nc2ncccc2[nH]1	-9.1%	17.8µM*	22.4µM*	15.5%	49.1
COc1ccc(OC)c(S(=O)(=O)NCCc2sc(C)nc2C)c1	.	.	.	3.3%[46 µM]	.
Nc1nnc(SCC(=O)c2cccc([N+](=O)[O-])c2)s1	0.6%	.	?	.	.
CC(C)NC(=O)c1cc(-c2ccco2)nn1-c1ccc(Cl)cc1	-1.7%	?	28.2µM*	-6.4%	59.2
CCn1c(C)c(C(C)=O)c(N2CCN(C(c3ccccc3)c3ccccc3)CC2)nc1=S	-1.8%	.	14.1µM*	.	.
Cn1cc(S(=O)(=O)N2CCCCC2)cc1C(=O)Nc1cccc(C#N)c1	.	.	.	-7.9%[46 µM]	.
O=C(CCl)Nc1cc(-c2ccccc2)nn1-c1ccccc1	-6.0%	-10.1%	1.26µM*	?	?
Cc1cc(=O)n(C(C)C(=O)N2CCCc3ccccc32)c2c1c(C)nn2-c1ccccc1 (centres undefined)	.	.	.	-27.6%[46 µM]	.
Cc1cccc(-n2c(SCC(=O)Nc3ncc(Cl)cc3Cl)nc3ccccc32)c1	-1.0%	-10.1%	-6.2%	?	-107.9*
O=C(c1cccs1)N1CCN(Cc2ccccc2[N+](=O)[O-])CC1	-0.1%	-4.7%	25.1µM*	?	-20.7
O=C(CSc1ncn(-c2ccccc2)n1)Nc1nc2c(s1)CCCC2	0.4%	?	28.2µM*	0.3%	-21.6
Cn1c(=O)[nH]c(=O)c2c1nc(N1CCCCCC1)n2CCCSc1nnnn1-c1ccccc1	-4.1%	-27.7%	2.51µM*	4.0%	5.4
Cc1cc(C)cc(NC(=S)N2CCN(c3ncccn3)CC2)c1	.	.	-4.2%	-7.7%	-23.5
COc1ccc(C)cc1NC(=O)c1cc(S(=O)(=O)N2CCc3ccccc3C2)ccc1F	.	.	.	-14.3%[46 µM]	.
Cc1ccc(Cn2c(C(=O)NCCCN3CCOCC3)cc3sccc32)cc1	-1.6%	-17.7%	?	-8.2%	?
CCOC(=O)CSc1nnc(CSc2nc3ccccc3s2)n1C	0.1%	-23.9%	?	4.7%	-97.2*
Cc1ccc2c(c1)c(N=NC(N)=O)c(O)n2C	-0.5%	.	2.4%	.	.
O=C(O)CS(=O)CC(=O)Nc1cccc(C(F)(F)F)c1 (centres undefined)	4.9%	.	1.78µM*	.	.
O=C(NCc1ccco1)c1cc2nc(C3CC3)cc(C(F)(F)F)n2n1	5.9%	17.8µM*	?	?	2.2
SMILES	KinaseGlo FLuc	HPGD block	ALDH1A1 block	Lamin A splicing	PNC inhibitor
CCCCC(=O)Nc1ccc(N2CCN(C(=O)CC)CC2)cc1	1.4%	-16.9%	-1.3%	4.4%	4.3
CCNC(=O)NS(=O)(=O)c1cnccc1Nc1cccc(Cl)c1	-0.6%	1.4%	1.4%	-1.1%	-89.6*
O=C(Nc1cnccn1)Nc1ccc(Cl)cc1Cl	-5.2%	.	5.8%	.	.
Cc1cc(C)n(S(=O)(=O)c2ccc(Cl)c(Cl)c2Cl)n1	3.9%	-15.1%	5.8%	-0.2%	20.4
Cn1c(C(=O)N2CCCC(C(=O)NCCc3ccccc3)C2)cc2sccc21 (centres undefined)	-1.7%	-17.1%	11.2µM*	-4.9%	48.5
CC(C)(C)c1nc(SCC(=O)Nc2nc3c(s2)CCCC3)c2ccccc2n1	-3.0%	-7.9%	3.7%	?	-94.8*
CCCn1c(O)c(N=NC(=O)c2ccco2)c2ccccc21	3.5%	-15.1%	?	?	15.4
CCOc1ccccc1CNC(=O)CSc1n[nH]c(-c2ccccc2Cl)n1	.	.	.	-4.0%[46 µM]	.
C=C(C)[C@]12C[C@@H](C)[C@@]34OC(Cc5ccccc5)(O[C@@H]1[C@@H]3C=C(COC(=O)Cc1cc(OC)c(O)cc1I)C[C@]1(O)C(=O)C(C)=C[C@@H]41)O2	1.3%[39.9 µM]	-11.4%	-4.4%	.	.
COc1ccc(-c2cc(=O)c3c(O)cc(O[C@H]4OC(COC5OC(C)C(O)C(O)[C@H]5O)C(O)C(O)C4O)cc3o2)cc1O (some centres undefined)	-7.5%	-18.7%	?	.	.
N#C/C(=N\Nc1ccc(S(=O)(=O)N2CCc3ccccc32)cc1)C(N)=S	-0.1%	.	6.31µM*	?	.
Nc1nc2c(s1)COc1ccccc1-2	-2.6%	.	22.4µM*	?	.
CCN(C(=O)CCS(=O)(=O)c1ccc(Br)cc1)c1ccc2c(c1)OCO2	2.5%	-10.1%	15.8µM*	-3.8%	11.6
Cc1ccc2c(c1)C(=O)c1ccccc1CS2=O (centres undefined)	-1.4%	-22.6%	2.51µM*	0.3%	?
NC(=O)c1ccc(N=Nc2c(O)c3ccccc3[nH]c2=O)cc1	.	.	-7.6%	.	.
Clc1ccccc1-c1nc(N/N=C/c2cccnc2)c2ccccc2n1	-6.2%	14.1µM*	?	?	?
Cc1ccc(S(=O)(=O)Nc2ccccc2C(=O)O)c(C)c1	-2.9%	?	?	.	.
C/C(=C\C(=O)c1cccnc1)Nc1ccc(O)cc1	-3.1%	15.8µM*	?	18.2%	4.7
Cc1cccc(OCC(=O)NCC2(N3CCN(C)CC3)CCCCC2)c1	.	.	.	22.5%[46 µM]	.
Cc1ccnc(SCc2cc(=O)c(OC(=O)c3ccc(Br)o3)co2)n1	3.1%	2.9%	0.7%	-3.8%	-82.6*
CCOC(=O)C1CCN(C(=O)CCCN2C(=O)c3ccccc3C2=O)CC1	-3.0%	-10.8%	?	-7.7%	-27.0
COc1ccc2nc(COC(=O)c3cccc([N+](=O)[O-])c3)c(C(C)=O)[n+]([O-])c2c1	.	.	-6.0%	.	.
O=C1CS/C(=C\[N+](=O)[O-])N1c1ccccc1	-9.7%	-14.3%	5.01µM*	-7.6%	-0.4
COc1cccc(N2CCN(C3CC(=O)N(c4cccc(Cl)c4)C3=O)CC2)c1 (centres undefined)	3.8%	0.8%	?	16.4%	5.3
